Test results: PubChem BioAssay (NCI)
The panel holds about 83,000 compounds, 20% with a hit somewhere; the sample as a whole holds those more often.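 For each line, cells grew in 96-well plates with the test compound present at a single concentration for 48 hours.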 Active and inactive are the calls of the source. Rule for the calls: active = growth percent below 10; inactive = the rest.

Experiments:
Assay in all cases: NCI-60 one-dose screen, 48 h (100 = growth as untreated, 0 = no growth, -100 = all killed)
Details in all cases: 10 µM
[1] = tested on: HCT-15 colon
[2] = tested on: HT29 colon
[3] = tested on: SNB-75 CNS
[4] = tested on: SNB-19 CNS
[5] = tested on: U251 CNS
[6] = tested on: PC-3 prostate
[7] = tested on: SK-MEL-5 melanoma
[8] = tested on: UACC-62 melanoma
[9] = tested on: LOX IMVI melanoma
[10] = tested on: SK-MEL-28 melanoma

Measured: growth

Clc1cc(Cl)c(OCCCCCCN2CCNCC2)c(Cl)c1
inactive: [3] 52.7% | [4] 49.8% | [6] 46.1%
active: [1] -32% | [2] -34.1% | [5] 8% | [7] -15.6% | [8] -54.4% | [9] -66.2% | [10] -12.6%

[O-]c1c[n+](-c2ccc(Cl)cc2)no1
inactive: [1] 99.4% | [2] 118% | [3] 90.4% | [4] 95.9% | [5] 102% | [6] 91.4% | [7] 95.6% | [8] 91.5% | [9] 98% | [10] 109%

CCCc1ccnc(NS(=O)(=O)c2ccc(N)cc2)n1
inactive: [1] 105% | [2] 72.9% | [3] 88.2% | [4] 76.6% | [5] 54.6% | [6] 60.7% | [7] 84.3% | [8] 85.7% | [9] 82.9% | [10] 78.9%

CC(C)C[C@H](NC(=O)Cn1ccc(Nc2ccccc2)cc1=O)B(O)O
active: [2] 1.28% | [7] 2.17% | [9] 3.14%
inactive: [1] 72.1% | [3] 79.9% | [4] 68% | [5] 65.9% | [6] 58.9% | [8] 25% | [10] 10.6%

CCN(CC)CCCOC(=O)Nc1ccccc1Cl
inactive: [1] 111% | [2] 103% | [3] 120% | [4] 104% | [5] 107% | [6] 96.1% | [7] 105% | [8] 109% | [9] 97.6% | [10] 116%

COc1cc(OC)cc(-c2ccc(-c3ccc(C(=N)N)cn3)o2)c1
inactive: [4] 33.3% | [6] 31.4%
active: [1] 6.84% | [2] -38.5% | [3] -35.7% | [5] -80.9% | [7] -95.7% | [8] -89.7% | [9] -89.5% | [10] -95.4%

C/C(=N/NC(=O)c1sc(=S)n(C)c1N)c1cc2cc(Cl)ccc2o1
inactive: [1] 92.6% | [2] 92.9% | [3] 144% | [4] 98.8% | [5] 97.5% | [6] 101% | [7] 11.3% | [8] 76.2% | [9] 72.9% | [10] 128%

O=S(=O)(O)C1(O)CCCCC1
inactive: [1] 87.3% | [2] 59% | [3] 82.3% | [4] 87.8% | [5] 99.3% | [6] 77.6% | [7] 92.9% | [8] 96.8% | [9] 97.7% | [10] 102%

NC(=O)C12C(=O)NC(=O)C1(C(=O)O)C21CCCC1 (centres undefined)
inactive: [1] 107% | [2] 110% | [3] 84.2% | [4] 99.3% | [5] 102% | [6] 99% | [7] 106% | [8] 101% | [9] 102% | [10] 109%

CCC1(C)OC(=O)NC1=O (centres undefined)
inactive: [1] 100% | [2] 99.9% | [3] 100% | [4] 108% | [5] 99% | [6] 79.3% | [7] 98.2% | [8] 103% | [9] 94.3% | [10] 108%

COc1ccc(-c2nnc(COc3ccc(NC(=O)Nc4ccccc4)cc3F)o2)cc1
inactive: [1] 88.2% | [2] 100% | [3] 68.2% | [4] 86.8% | [5] 85% | [6] 65.5% | [7] 89% | [9] 89.6% | [10] 98.6%

O=C(NC1CCN(Cc2ccccc2)CC1)c1cc(-c2ccncc2)nc2ccc(Cl)cc12
inactive: [1] 24.2% | [2] 19.9% | [3] 68.7% | [4] 24.8% | [6] 33.9% | [7] 16% | [9] 15.3% | [10] 46.5%
active: [5] 7.4%

O/N=C1\CCC2CCCCC2C1 (centres undefined)
inactive: [1] 99.6% | [2] 99.2% | [3] 71% | [4] 98.5% | [5] 107% | [6] 97.1% | [7] 102% | [9] 98.2% | [10] 108%

CCc1nn2c(-c3cc(OC)c(OC)c(OC)c3)c(-c3cc(OC)c(OC)c(OC)c3)nc2s1
inactive: [1] 77.9% | [2] 69.6% | [4] 61.9% | [5] 58.1% | [6] 82.9% | [7] 89.7% | [9] 85.1% | [10] 85.8%
active: [3] -25.6%

O=C1/C(=C/c2ccc(O)cc2)Oc2ccc(Cl)cc21
inactive: [1] 89.1% | [2] 155% | [3] 82.8% | [4] 85.1% | [5] 89.9% | [6] 95.1% | [7] 74.8% | [9] 82.3% | [10] 142%

Cc1nnc2c3nnc(-c4ccc(Cl)cc4)n3c3ccccc3n12
inactive: [1] 97.4% | [2] 103% | [3] 89.1% | [4] 106% | [5] 100% | [6] 91.8% | [7] 99.7% | [9] 97.2% | [10] 104%

O=[N+]([O-])c1ccc(-c2nc(-c3ccccc3)c(-c3ccccc3)n2-c2ccccc2)cc1
active: [6] -6.15%
inactive: [1] 12% | [2] 16.1% | [3] 80.4% | [4] 65.9% | [5] 32.5% | [7] 61.9% | [9] 18.8% | [10] 67.6%

Cc1ccc(S(=O)(=O)Oc2ccccc2-c2ccccc2)cc1
inactive: [1] 23.2% | [4] 42.8% | [5] 24.8% | [6] 42.4% | [9] 36% | [10] 30.8%
active: [2] 5.05% | [3] -12.1% | [7] 5.97%

CC(=O)c1ccc(NCn2nc(-c3ccc(Cl)cc3)oc2=S)cc1
inactive: [1] 99.3% | [2] 98.3% | [3] 107% | [4] 95.8% | [5] 96.1% | [6] 89.9% | [7] 104% | [9] 90.3% | [10] 95.5%

Nc1ccc2c(c1)Cc1cc(N)c(Cl)cc1-2
inactive: [1] 100% | [2] 101% | [3] 86.7% | [4] 92.9% | [5] 93.2% | [6] 95.7% | [7] 93.9% | [9] 104% | [10] 103%

O=C(Cn1ccc(=O)[nH]c1=O)c1ccc([N+](=O)[O-])o1
inactive: [1] 94.7% | [2] 101% | [3] 103% | [4] 120% | [5] 95.2% | [6] 85.8% | [7] 90.7% | [9] 80% | [10] 95.3%

CCCCCCCC/C=C/CCCCCCCCC1=NCCN1CCO
active: [9] -7.51%
inactive: [1] 59.2% | [2] 19.7% | [3] 57.3% | [4] 92.8% | [5] 54.1% | [6] 46.2% | [7] 85.6% | [10] 90.5%

Cc1cc2cc3c(=O)[nH]c(=O)cc-3n(CC(O)C(O)C(O)CO)c2cc1C (centres undefined)
inactive: [1] 105% | [2] 110% | [3] 103% | [4] 114% | [5] 104% | [6] 99.9% | [7] 110% | [9] 99.8% | [10] 114%

COc1ccc(/C(CS(=O)(=O)c2ccccc2)=N\O)cc1
inactive: [1] 99.4% | [2] 106% | [3] 87% | [4] 101% | [5] 93.9% | [6] 104% | [7] 95.8% | [9] 111% | [10] 100%

CCC(O)c1ccc(Br)cc1NC(=O)c1cccc(Cl)c1 (centres undefined)
inactive: [1] 28.5% | [2] 83.7% | [3] 38.8% | [4] 21.2% | [5] 11.7% | [6] 34.2% | [7] 10.7% | [10] 29.3%
active: [9] 0.289%

Cc1ccc([P+](Cc2ccc([N+](=O)[O-])cc2)(c2ccc(C)cc2)c2ccc(C)cc2)cc1
active: [7] -12.4%
inactive: [1] 96.7% | [2] 23.1% | [3] 30.9% | [4] 57.6% | [5] 39.6% | [6] 38.7% | [9] 32.4% | [10] 28.4%

COc1c(-c2c3sc(=O)[nH]c3nc3c2c(=O)[nH]n3C(C)C)cc2c(c1OC)OCO2
inactive: [1] 99.6% | [2] 102% | [3] 92.7% | [4] 98.7% | [5] 97.9% | [6] 92.6% | [7] 102% | [9] 92.3% | [10] 112%

CCOC(=O)c1cc2c(n1Cc1ccccc1)-c1oncc1CC2
inactive: [2] 35.4% | [3] 89.2% | [4] 86.2% | [5] 95.6% | [6] 76.2% | [7] 73.5% | [8] 75.8% | [9] 80.9%

O=[N+]([O-])c1ccc2c(c1)Cc1cc(I)ccc1-2
inactive: [1] 108% | [2] 91.6% | [3] 106% | [4] 109% | [5] 96% | [6] 101% | [7] 97.1% | [9] 116% | [10] 111%

O=C/C=C/c1ccc([N+](=O)[O-])cc1Cl
inactive: [1] 98% | [2] 97.4% | [3] 101% | [4] 105% | [5] 100% | [6] 86.6% | [7] 100% | [9] 47.8% | [10] 102%
